Source: PubChem BioAssay (Tox21)
A number with no mark means an inactive call. Results filed as inconclusive are left out. Entries that show only a call come without a potency. The source made the active and inactive calls. Unless noted, the call rests on the fitted dose curve; in most records, active means well fitted curve in the direction sought with a large enough effect in the repeat runs; inconclusive means weak or mixed curves; inactive means no such curve, though single readings can be large; an effect the other way counts as inactive or inconclusive.

What was measured:
[1] = qHTS assay to test for compound auto fluorescence at 535 nm (green) in HEK293 cells (AID 720680)
[2] = qHTS assay to test for compound auto fluorescence at 460 nm (blue) in HEK293 cell free culture (AID 720681)
In short: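 Test compounds were pinned into cell-free culture medium (DMEM with 10% FBS) and fluorescence was read directly at Ex/Em 405/460 nm. Signals were expressed as fluorescence equivalents of triamterene, with DMSO vehicle as control.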

[3] = qHTS assay to test for compound auto fluorescence at 535 nm (green) in HEK293 cell free culture (AID 720682)
In short: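 Compounds were pin-transferred into cell-free DMEM with 10% FBS, and green fluorescence was read at excitation 485 nm and emission 535 nm. Intensities were expressed as fluorescein-equivalent values.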

[4] = qHTS assay to test for compound auto fluorescence at 590 nm (red) in HEK293 cell free culture (AID 720683)
In short: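 Tox21 10K library compounds were pinned into cell-free DMEM with 10% FBS and fluorescence was read at excitation 540 nm. Activity is expressed as Rose Bengal sodium equivalency.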

[5] = qHTS assay to test for compound auto fluorescence at 590 nm (red) in HepG2 cell free culture (AID 720684)
In short: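 Red fluorescence (540 nm excitation, 590 nm emission) was measured after compound transfer into cell-free MEM supplemented with 10% FBS. Values are equivalencies against Rose Bengal sodium.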

[6] = qHTS assay to test for compound auto fluorescence at 460 nm (blue) in HepG2 cell free culture (AID 720685)
In short: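 Compound (23 nL) or DMSO pinned into cell-free MEM with 10% FBS; blue fluorescence read at 405/460 nm excitation/emission, expressed as auto-fluorescence equivalency to triamterene.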

[7] = qHTS assay to test for compound auto fluorescence at 535 nm (green) in HepG2 cell free culture (AID 720686)
[8] = qHTS assay to test for compound auto fluorescence at 460 nm (blue) in HepG2 cells (AID 720687)
In short: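 Cells (2,000/well in MEM with 10% FBS) attached overnight at 37 C, then were exposed to compound or DMSO for 1 hr at 37 C, 5% CO2. Fluorescence read at Ex/Em 405/460 nm, expressed as triamterene-equivalent signal.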

[9] = biological target: Glucocorticoid receptor (Homo sapiens) (UniProt P04150); experiment: qHTS assay to identify small molecule agonists of the glucocorticoid receptor (GR) signaling pathway (AID 720691; active means well fitted activation curve with a large enough effect in the signal ratio in the repeat runs, not every such curve was filed as active; the % refers to the signal ratio)
In short: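 Agonist mode in a HeLa line carrying a GRE-controlled beta-lactamase reporter. Compounds act for 18 h at 37 C before a 2 h room-temperature FRET substrate step and fluorescence reading.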

[10] = biological target: Glucocorticoid receptor (Homo sapiens) (UniProt P04150); experiment: qHTS assay to identify small molecule antagonists of the glucocorticoid receptor (GR) signaling pathway (AID 720692; active means well fitted inhibition curve with a large enough effect in the signal ratio in the repeat runs, not every such curve was filed as active; the % refers to the signal ratio; further: potency means the concentration at half of the fitted maximal effect)
In short: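 Cells plated, rested 4 h at 37 C/5% CO2; compounds in DMSO pin-transferred; dexamethasone added to 5 nM final; 18 h at 37 C; B/G FRET substrate added, 2 h room temperature; fluorescence measured.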

[11] = qHTS assay to identify small molecule antagonists of the glucocorticoid receptor (GR) signaling pathway - cell viability counter screen (AID 720693); further: nearly all actives have a fitted effect of over 55% in size
[12] = qHTS assay for identifying genotoxic compounds that show differential cytotoxicity against isogenic chicken DT40 cell lines with known DNA damage response pathways - wild type cell line (AID 743012); further: nearly all actives have a fitted effect of over 60% in size; further: potency means the concentration at half of the fitted maximal effect
In short: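 Cells (DT40 wild type, 300/well) are treated with DMSO-dissolved compounds after a ~0.5 h pre-incubation and kept 40 h at 37 C/5% CO2. Viability is then measured by CellTiter-Glo luminescence following 30 min at room temperature.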

[13] = qHTS assay for identifying genotoxic compounds that show differential cytotoxicity against isogenic chicken DT40 cell lines with known DNA damage response pathways - Rev3 mutant cell line (AID 743014); further: nearly all actives have a fitted effect of over 55% in size; further: potency means the concentration at half of the fitted maximal effect
[14] = qHTS assay for identifying genotoxic compounds that show differential cytotoxicity against isogenic chicken DT40 cell lines with known DNA damage response pathways - Rad54/Ku70 mutant cell line (AID 743015); further: nearly all actives have a fitted effect of over 60% in size; further: potency means the concentration at half of the fitted maximal effect
[15] = qHTS assay to identify small molecule antagonists of the androgen receptor (AR) signaling pathway using the MDA cell line - cell viability counter screen (AID 743041; further: nearly all actives have a fitted effect of over 45% in size)
In short: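 MDA-kb2 AR-luc human breast carcinoma cells (MMTV-luciferase, AR/GR responsive) were treated with compounds plus R1881 agonist for 16 h at 37 °C. Viability was read as CellTiter-Fluor fluorescence in the same wells as the reporter assay.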

[16] = qHTS assay to identify small molecule antagonists of the androgen receptor (AR) signaling pathway - cell viability counter screen (AID 743033; further: nearly all actives have a fitted effect of over 45% in size)
[17] = qHTS assay to identify small molecule antagonists of the thyroid receptor (TR) signaling pathway - cell viability counter screen (AID 743064); further: nearly all actives have a fitted effect of over 50% in size; further: potency means the concentration at half of the fitted maximal effect
In short: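 In-well cytotoxicity read by CellTiter-Fluor (30 min, 37 C) following 23.5 h exposure of GH3 cells bearing a TRE-luciferase sensor. Compounds were added alongside 1 nM (final) T3 to drive TR transactivation.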

[18] = biological target: Androgen receptor (Homo sapiens) (UniProt P10275); experiment: qHTS assay to identify small molecule antagonists of the androgen receptor (AR) signaling pathway (AID 743035; active means well fitted inhibition curve with a large enough effect in the signal ratio in the repeat runs, not every such curve was filed as active; the % refers to the signal ratio)
In short: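 Antagonism is scored as loss of R1881-driven beta-lactamase reporter expression in HEK293 cells carrying the reporter under a UAS element, after 16 h co-treatment at 37C and a 2 h room-temperature FRET substrate read.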

[19] = biological target: Androgen receptor (Homo sapiens) (UniProt P10275); experiment: qHTS assay to identify small molecule agonists of the androgen receptor (AR) signaling pathway using the MDA cell line (AID 743040; further: nearly all actives have a fitted effect of over 20% in size; further: potency means the concentration at half of the fitted maximal effect)
In short: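 MDA-kb2 breast carcinoma cells stably carrying an MMTV-driven luciferase reporter (AR- and GR-responsive) were seeded and held 5 h at 37C, 0% CO2, then exposed to compounds in DMSO for 16 h. Luminescence was read 30 min after ONE-Glo addition.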

[20] = biological target: Androgen receptor (Homo sapiens) (UniProt P10275); experiment: qHTS assay to identify small molecule antagonists of the androgen receptor (AR) signaling pathway using the MDA cell line (AID 743042; further: nearly all actives have a fitted effect of over 55% in size)
In short: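 MDA-kb2 cells (human breast carcinoma, stably carrying an MMTV-luciferase reporter responsive to AR and GR) were plated at 3,000 cells/well and preincubated 5 hr at 37C, then given compound plus R1881 agonist for 16 h. ONE-Glo luminescence was read.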

Glucocorticoid receptor (Homo sapiens), sequence (P04150 whole entry, looked up): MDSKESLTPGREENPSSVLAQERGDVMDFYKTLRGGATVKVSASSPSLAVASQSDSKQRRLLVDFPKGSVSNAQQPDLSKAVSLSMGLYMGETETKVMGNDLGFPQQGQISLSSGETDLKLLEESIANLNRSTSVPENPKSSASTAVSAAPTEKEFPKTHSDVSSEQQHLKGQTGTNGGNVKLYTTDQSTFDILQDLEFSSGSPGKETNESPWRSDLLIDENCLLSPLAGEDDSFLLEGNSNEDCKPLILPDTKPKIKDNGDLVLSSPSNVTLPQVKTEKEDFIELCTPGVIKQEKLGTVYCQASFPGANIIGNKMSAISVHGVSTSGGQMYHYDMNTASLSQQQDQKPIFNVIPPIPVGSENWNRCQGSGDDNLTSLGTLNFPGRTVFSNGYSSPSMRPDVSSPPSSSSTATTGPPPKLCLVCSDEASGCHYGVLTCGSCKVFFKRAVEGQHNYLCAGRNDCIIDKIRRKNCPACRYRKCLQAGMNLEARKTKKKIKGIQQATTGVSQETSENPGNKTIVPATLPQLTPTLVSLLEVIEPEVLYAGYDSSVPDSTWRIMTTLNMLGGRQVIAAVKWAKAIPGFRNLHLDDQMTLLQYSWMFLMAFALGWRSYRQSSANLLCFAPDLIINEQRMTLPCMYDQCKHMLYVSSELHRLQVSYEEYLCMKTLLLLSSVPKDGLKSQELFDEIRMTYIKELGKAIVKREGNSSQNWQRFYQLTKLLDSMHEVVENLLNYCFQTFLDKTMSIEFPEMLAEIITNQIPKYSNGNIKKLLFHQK
Androgen receptor (Homo sapiens), sequence (P10275 whole entry, looked up): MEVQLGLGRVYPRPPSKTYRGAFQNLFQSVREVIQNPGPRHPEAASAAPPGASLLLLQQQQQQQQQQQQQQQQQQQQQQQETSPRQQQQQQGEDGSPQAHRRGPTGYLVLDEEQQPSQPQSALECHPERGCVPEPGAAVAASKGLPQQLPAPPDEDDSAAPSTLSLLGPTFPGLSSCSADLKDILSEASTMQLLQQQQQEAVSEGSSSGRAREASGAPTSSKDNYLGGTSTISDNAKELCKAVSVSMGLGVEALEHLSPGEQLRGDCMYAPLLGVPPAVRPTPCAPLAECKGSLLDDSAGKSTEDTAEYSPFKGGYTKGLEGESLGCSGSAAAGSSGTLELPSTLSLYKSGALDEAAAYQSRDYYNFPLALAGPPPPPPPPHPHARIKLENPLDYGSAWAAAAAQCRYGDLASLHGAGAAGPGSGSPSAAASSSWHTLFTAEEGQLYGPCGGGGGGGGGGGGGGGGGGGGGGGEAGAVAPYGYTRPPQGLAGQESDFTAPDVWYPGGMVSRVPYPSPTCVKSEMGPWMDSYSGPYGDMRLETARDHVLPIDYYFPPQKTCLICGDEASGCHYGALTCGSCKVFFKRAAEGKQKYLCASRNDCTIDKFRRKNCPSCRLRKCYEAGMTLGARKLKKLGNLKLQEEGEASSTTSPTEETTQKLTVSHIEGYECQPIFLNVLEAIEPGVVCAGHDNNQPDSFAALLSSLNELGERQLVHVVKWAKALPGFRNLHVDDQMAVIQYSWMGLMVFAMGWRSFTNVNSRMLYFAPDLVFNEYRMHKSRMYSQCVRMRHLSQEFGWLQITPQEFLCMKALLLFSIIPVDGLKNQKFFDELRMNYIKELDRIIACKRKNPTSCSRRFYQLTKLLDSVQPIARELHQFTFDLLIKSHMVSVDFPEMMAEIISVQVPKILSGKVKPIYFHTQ

## NC(=O)Cn1c(=O)cc(CCN2CCN(c3nccc4sccc34)CC2)c2ccc(F)cc21
[1]
  outcome: inactive
[2]
  Potency: inactive
[3]
  outcome: inactive
[4]
  outcome: inactive
[5]
  outcome: inactive
[6]
  Potency: inactive
[7]
  outcome: inactive
[8]
  Potency: inactive
[9]
  Potency: inactive
[10]
  Potency: inactive
[11]
  Potency: inactive
[12]
  Potency: 27.3 µM (active)
[13]
  Potency: 27.3 µM (active)
[14]
  Potency: 24.3 µM (active)
[15]
  Potency: inactive

## Cc1ccc(S(=O)(=O)NC2CCCCC2)cc1
[1]
  outcome: inactive
[2]
  Potency: inactive
[3]
  outcome: inactive
[4]
  outcome: inactive
[5]
  outcome: inactive
[6]
  Potency: inactive
[7]
  outcome: inactive
[8]
  Potency: inactive
[9]
  Potency: inactive
[10]
  Potency: inactive
[11]
  Potency: inactive
[16]
  Potency: inactive
[15]
  Potency: inactive
[17]
  Potency: inactive

## OCC1CC=CCC1 (stereo not drawn)
[1]
  outcome: inactive
[2]
  Potency: inactive
[3]
  outcome: inactive
[4]
  outcome: inactive
[5]
  outcome: inactive
[6]
  Potency: inactive
[7]
  outcome: inactive
[8]
  Potency: inactive
[9]
  Potency: inactive
[11]
  Potency: inactive
[12]
  Potency: inactive
[13]
  Potency: inactive
[14]
  Potency: inactive
[16]
  Potency: inactive
[18]
  Potency: inactive
[15]
  Potency: inactive
[17]
  Potency: inactive

## O=C1OCCN1/N=C/c1ccc([N+](=O)[O-])o1
[1]
  outcome: inactive
[2]
  Potency: inactive
[3]
  outcome: inactive
[4]
  outcome: inactive
[5]
  outcome: inactive
[6]
  Potency: inactive
[7]
  outcome: inactive
[8]
  Potency: inactive
[9]
  Potency: inactive
[10]
  Potency: inactive
[11]
  Potency: inactive
[17]
  Potency: inactive

## O=C(CCCN1CCN(c2ccc(F)cc2)CC1)NC1c2ccccc2CSc2ccccc21 (stereo not drawn)
[1]
  outcome: inactive
[2]
  Potency: inactive
[3]
  outcome: inactive
[4]
  outcome: inactive
[5]
  outcome: inactive
[6]
  Potency: inactive
[7]
  outcome: inactive
[8]
  Potency: inactive
[9]
  Potency: inactive
[10]
  Potency: inactive
[11]
  Potency: inactive
[12]
  Potency: 13.3 µM (active)
[13]
  Potency: 26.6 µM (active)
[14]
  Potency: 18.8 µM (active)
[15]
  Potency: inactive
[17]
  Potency: 10.6 µM (active)

## CC(CCO)CCc1ccccc1 (stereo not drawn)
[1]
  outcome: inactive
[2]
  Potency: inactive
[3]
  outcome: inactive
[4]
  outcome: inactive
[5]
  outcome: inactive
[6]
  Potency: inactive
[7]
  outcome: inactive
[8]
  Potency: inactive
[9]
  Potency: inactive
[10]
  Potency: inactive
[11]
  Potency: inactive
[14]
  Potency: inactive
[16]
  Potency: inactive
[15]
  Potency: inactive
[17]
  Potency: inactive

## CC(C)c1nnc2ccc(-c3ocnc3-c3cc(F)ccc3F)cn12
[1]
  outcome: inactive
[2]
  Potency: inactive
[3]
  outcome: inactive
[4]
  outcome: inactive
[5]
  outcome: inactive
[6]
  Potency: inactive
[7]
  outcome: inactive
[8]
  Potency: inactive
[9]
  Potency: inactive
[10]
  Potency: inactive
[11]
  Potency: inactive
[12]
  Potency: 27.3 µM (active)
[13]
  Potency: 21.7 µM (active)
[14]
  Potency: 27.3 µM (active)
[15]
  Potency: inactive
[17]
  Potency: inactive

## CC(=O)OCC(=O)[C@H]1CC[C@H]2[C@@H]3CCC4=CC(=O)CC[C@]4(C)[C@H]3CC[C@]12C
[1]
  outcome: inactive
[2]
  Potency: inactive
[3]
  outcome: inactive
[4]
  outcome: inactive
[5]
  outcome: inactive
[6]
  Potency: inactive
[7]
  outcome: inactive
[8]
  Potency: inactive
[9]
  Potency: inactive
[10]
  Potency: 848 nM (active)
[11]
  Potency: inactive
[16]
  Potency: inactive
[18]
  Potency: inactive
[19]
  Potency: 9.44 µM (active)
[15]
  Potency: inactive
[20]
  Potency: inactive
[17]
  Potency: inactive

## CO/N=C1\CN(c2nc3c(cc2F)c(=O)c(C(=O)O)cn3C2CC2)CC1CN (stereo not drawn)
[1]
  outcome: inactive
[2]
  Potency: inactive
[3]
  outcome: inactive
[4]
  outcome: inactive
[5]
  outcome: inactive
[6]
  Potency: inactive
[7]
  outcome: inactive
[8]
  Potency: inactive
[9]
  Potency: inactive
[10]
  Potency: inactive
[11]
  Potency: inactive
[13]
  Potency: inactive
[16]
  Potency: inactive
[15]
  Potency: inactive

## COCCOC
[1]
  outcome: inactive
[2]
  Potency: inactive
[3]
  outcome: inactive
[4]
  outcome: inactive
[5]
  outcome: inactive
[6]
  Potency: inactive
[7]
  outcome: inactive
[8]
  Potency: inactive
[9]
  Potency: inactive
[10]
  Potency: inactive
[11]
  Potency: inactive
[16]
  Potency: inactive
[15]
  Potency: inactive
[17]
  Potency: inactive

## O=C(O)Cc1ccc(-c2ccccc2)cc1
[1]
  fluorescence, % of fluorescein: -0.0578% [at 18.6 µM]
[2]
  fluorescence, % of fluorescent control: 0% [at 18.6 µM]
[3]
  activity change: -0.0541% [at 18.6 µM]
[4]
  fluorescence, % of fluorescent control: 0.0962% [at 18.6 µM]
[5]
  fluorescence, % of Rose Bengal: -0.0701% [at 18.6 µM]
[6]
  fluorescence, % of fluorescent control: -0.109% [at 18.6 µM]
[7]
  fluorescence, % of fluorescein control: -0.0983% [at 18.6 µM]
[8]
  fluorescence, % of fluorescent control: -0.1% [at 18.6 µM]
[9]
  Potency: inactive
[10]
  Potency: inactive
[11]
  Potency: inactive
[12]
  Potency: inactive
[13]
  Potency: inactive
[14]
  Potency: inactive
[18]
  Potency: inactive
[19]
  Potency: inactive
[15]
  Potency: inactive
[20]
  Potency: inactive
[17]
  Potency: inactive

## CCC(=O)OC/C=C/c1ccccc1
[1]
  outcome: inactive
[2]
  Potency: inactive
[3]
  outcome: inactive
[4]
  outcome: inactive
[5]
  outcome: inactive
[6]
  Potency: inactive
[7]
  outcome: inactive
[8]
  Potency: inactive
[9]
  Potency: inactive
[10]
  Potency: inactive
[11]
  Potency: inactive
[12]
  Potency: inactive
[13]
  Potency: inactive
[14]
  Potency: inactive
[16]
  Potency: inactive
[15]
  Potency: inactive
[17]
  Potency: inactive

## COC(=O)CC(=O)C(C)(C)C
[1]
  outcome: inactive
[2]
  Potency: inactive
[3]
  outcome: inactive
[4]
  outcome: inactive
[5]
  outcome: inactive
[6]
  Potency: inactive
[7]
  outcome: inactive
[8]
  Potency: inactive
[9]
  Potency: inactive
[10]
  Potency: inactive
[11]
  Potency: inactive
[12]
  Potency: inactive
[13]
  Potency: 61.1 µM (active)
[16]
  Potency: inactive
[15]
  Potency: inactive
[17]
  Potency: inactive

## Cc1cnc(C)c(C)n1
[1]
  outcome: inactive
[2]
  Potency: inactive
[3]
  outcome: inactive
[4]
  outcome: inactive
[5]
  outcome: inactive
[6]
  Potency: inactive
[7]
  outcome: inactive
[8]
  Potency: inactive
[9]
  Potency: inactive
[10]
  Potency: inactive
[11]
  Potency: inactive
[12]
  Potency: inactive
[16]
  Potency: inactive
[15]
  Potency: inactive
[17]
  Potency: inactive

## CN1CCN(c2c(F)cc3c(=O)c(C(=O)O)cn4c3c2OCN4C)CC1
[1]
  outcome: inactive
[2]
  Potency: inactive
[3]
  outcome: inactive
[4]
  outcome: inactive
[5]
  outcome: inactive
[6]
  Potency: inactive
[7]
  outcome: inactive
[8]
  Potency: inactive
[9]
  Potency: inactive
[10]
  Potency: inactive
[11]
  Potency: inactive
[12]
  Potency: inactive
[13]
  Potency: inactive
[14]
  Potency: inactive
[15]
  Potency: inactive
[17]
  Potency: inactive
